These results are taken from PubChem BioAssay (Tox21).

Molecules are shown by their SMILES. Where “and” joins values, the source holds several entries; their conditions need not be identical. Equal values may be shown once. Results filed as inconclusive are left out. Some compounds were tested as several samples or in several runs, with calls that do not always agree. Calls of active or inactive are those of the source. Calls come from the whole dose curve; as a rule, active = well fitted curve in the direction sought with a large enough effect in the repeat runs; inconclusive = weak or mixed curves; inactive = no such curve, though single readings can be large; an effect the other way counts as inactive or inconclusive.

The nature of assay [1]: qHTS RealTime-Glo MT Cell Viability Assay in HEK293 cells - 40 hour (AID 1224874). Note: nearly all actives have a fitted effect of over 50% in size. The following applies: RealTime-Glo luminescence; max response: stronger effect = lower value. A digest of the protocol: (§1)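 Luminescence readout at each listed time point; HEK293, 600 cells/well, RealTime-Glo MT reagent added with cells; compounds pinned (23 nL in DMSO) after 5 h at 37 C; continuous culture at 37 C.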
Background: Quantitative high-throughput screening tests each substance at several concentrations.

The nature of assay [2]: A CellTox Green Cytotoxicity Assay to monitor cytotoxicity in HEK293 cells - 24 hour (AID 1224875). Note: series mostly up to about 77 µM; nearly all actives have a fitted effect of over 45% in size. A digest of the protocol:
(§2)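 Read-out: fluorescence of a cell-impermeant cyanine dye staining DNA of dead cells, proportional to cytotoxicity. HEK293, 600 cells/well with reagent, compound (23 nL DMSO) added after 5 h; reads at 0, 8, 16, 24, 32, 40 h.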

Assay [3] is described as follows: qHTS RealTime-Glo MT Cell Viability Assay in HepG2 cells - 32 hour (AID 1224877). Note: nearly all actives have a fitted effect of over 55% in size. Note: potency is the fitted concentration of half-maximal effect. A digest of the protocol: (§3)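 HepG2 suspension premixed with RealTime-Glo reagents is plated at 600 cells per well and left 5 h at 37 C/5% CO2. Compounds in DMSO then go in, and bioluminescence reflecting viable cell number is recorded over 40 h.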
The nature of assay [4]: A CellTox Green Cytotoxicity Assay to monitor cytotoxicity in HepG2 cells - 24 hour (AID 1224878). Note: nearly all actives have a fitted effect of over 45% in size. Note: potency is the fitted concentration of half-maximal effect. The essentials:
(§4)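 HepG2, 600 cells/well premixed w/ CellTox Green; 5 h settle, 37 C/5% CO2; pintool cpd add (DMSO); 37 C, 40 h; fluorescence read at 0, 8, 16, 24, 32, 40 h.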

A short description of assay [5]: A CellTox Green Cytotoxicity Assay to monitor cytotoxicity in HepG2 cells - 40 hour (AID 1224879). Note: nearly all actives have a fitted effect of over 40% in size. Note: potency is the fitted concentration of half-maximal effect. The essentials: as §4
A short description of assay [6]: qHTS RealTime-Glo MT Cell Viability Assay in HEK293 cells - 0 hour (AID 1224880). Note: top concentration of the series differs between compounds; nearly all actives have a fitted effect of over 45% in size. The essentials: as §1
Assay [7] is described as follows: A CellTox Green Cytotoxicity Assay to monitor cytotoxicity in HEK293 cells - 32 hour (AID 1224881). Note: nearly all actives have a fitted effect of over 40% in size. The essentials:
as §2

The nature of assay [8]: A CellTox Green Cytotoxicity Assay to monitor cytotoxicity in HepG2 cells - 0 hour (AID 1224882). Note: nearly all actives have a fitted effect of over 35% in size. A digest of the protocol:
as §4

Assay [9] can be described thus: A CellTox Green Cytotoxicity Assay to monitor cytotoxicity in HEK293 cells - 8 hour (AID 1224884). Note: nearly all actives have a fitted effect of over 35% in size. Note: potency is the fitted concentration of half-maximal effect. The essentials: as §2
The nature of assay [10]: qHTS RealTime-Glo MT Cell Viability Assay in HepG2 cells - 16 hour (AID 1224885). Note: nearly all actives have a fitted effect of over 50% in size. The essentials: as §3
A short description of assay [11]: qHTS RealTime-Glo MT Cell Viability Assay in HEK293 cells - 24 hour (AID 1224886). Note: nearly all actives have a fitted effect of over 50% in size. Note: potency is the fitted concentration of half-maximal effect. A digest of the protocol: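 Reads taken at 0, 8, 16, 24, 32 and 40 h from the same wells. HEK293 cells (600/well) carried RealTime-Glo reagents from seeding, with compound added after a 5 h settle at 37 C.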
A short description of assay [12]: qHTS RealTime-Glo MT Cell Viability Assay in HEK293 cells - 8 hour (AID 1224887). Note: nearly all actives have a fitted effect of over 50% in size. Note: potency is the fitted concentration of half-maximal effect. A digest of the protocol:
as §1

A short description of assay [13]: A CellTox Green Cytotoxicity Assay to monitor cytotoxicity in HEK293 cells - 16 hour (AID 1224888). Note: nearly all actives have a fitted effect of over 35% in size. A digest of the protocol:
as §2

The nature of assay [14]: qHTS RealTime-Glo MT Cell Viability Assay in HepG2 cells - 0 hour (AID 1224889). Note: nearly all actives have a fitted effect of over 50% in size. The essentials: as §3
Assay [15] is described as follows: qHTS assay to identify small molecule antagonists of the estrogen receptor alpha (ER-alpha) signaling pathway using the BG1 cell line in the presence of 0.1 nM 17-beta-estradiol - cell viability counter screen (AID 1259241). Note: nearly all actives have a fitted effect of over 40% in size. The essentials:
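In this screen, hormone-deprived VM7Luc4E2 cells were seeded at 4,000 per well, dosed with compound and 0.1 nM estradiol final, and incubated 22 hr at 37C and 5% CO2; fluorogenic live-cell protease signal reported viability.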

A short description of assay [16]: qHTS assay to identify small molecule antagonists of the androgen receptor (AR) signaling pathway using the MDA cell line in the presence of 0.5 nM R1881 - cell viability counter screen (AID 1259242). Note: nearly all actives have a fitted effect of over 45% in size. The essentials:
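Live-cell protease fluorescence, CellTiter-Fluor, 30 min at 37C. Cells: MDA-kb2, 3,000/well, preincubated 5 hr. Compounds plus 0.5 nM R1881 final, 16 hr, 37C, 0% CO2.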

Assay [17] is described as follows: A CellTox Green Cytotoxicity Assay to monitor cytotoxicity in HepG2 cells - 8 hour (AID 1224890). Note: nearly all actives have a fitted effect of over 45% in size. A digest of the protocol:
as §4

The nature of assay [18]: A CellTox Green Cytotoxicity Assay to monitor cytotoxicity in HepG2 cells - 16 hour (AID 1224876). Note: nearly all actives have a fitted effect of over 45% in size. Note: potency is the fitted concentration of half-maximal effect. The essentials: as §4
% is set by controls: 0 for no effect and ±100 for the full control effect.

In the case of `O=[N+]([O-])c1ccccc1O`, in [1], the max response is 3.7% (inactive) and -2.87% (inactive) and 7.99% (inactive). Moreover, the Potency result in [2], in assay [3], in assay [4], in assay [5], in [7] and in [8] was “inactive” throughout. Moreover, the Potency result in assay [9], in assay [10], in assay [11], in assay [12], in [13] and in assay [14] was “inactive” each time. Moreover, the Potency entry in [15] and in assay [16] was “inactive” in each case. In assay [6], the result was inactive.
Consider `CCCCn1cc[n+](C)c1`, for which the Potency result in [2], in assay [4], in assay [5], in assay [7], in assay [8] and in assay [9] was “inactive” throughout. For the same molecule, the Potency result in assay [10], in [11], in assay [12], in [13], in assay [14] and in assay [17] was “inactive” throughout. Also, the Potency result in assay [15] and in [16] was “inactive” throughout. Also, in assay [3], the Potency entry is “inactive and 44.3 µM (active)”. For the same molecule, the call in assay [6] was inactive.
`CCCCCCCCCCCCOS(=O)(=O)O`: the Potency is 49 µM (active) and inactive in assay [18]; 49 µM (active) and inactive in assay [4]; 49 µM (active) and inactive in assay [5]; 48.3 µM (active) and inactive in assay [9]. In addition, the Potency result in [3], in assay [8], in assay [10], in assay [11], in [12] and in assay [14] was “inactive” in each case. Further, the Potency result in assay [17], in assay [15] and in [16] was “inactive” throughout. Moreover, the molecule was called inactive in assay [6].
Turning to `CCCC[N+]1(C)CCCCC1`, in assay [1], the max response is -0.0247% (inactive) [middle of 5 runs]. The Potency result in [2], in [4], in assay [5], in [7], in assay [8] and in assay [10] was “inactive” each time. Further, the Potency entry in assay [11], in assay [12], in assay [13], in assay [14], in assay [15] and in assay [16] was “inactive” in each case. Further, the Potency result is “inactive and 48.8 µM (active)” in assay [3]; “inactive and 55.7 µM (active)” in [9]. In addition, the result in assay [6] was inactive.
Turning to `CCCCCCCCCCn1cc[n+](C)c1`, the Potency result in [2], in assay [3], in [7], in [8], in assay [9] and in [10] was “inactive” throughout. The Potency entry in assay [13], in assay [14], in assay [15] and in assay [16] was “inactive” throughout. The Potency in assay [4] is 44.1 µM (active) and inactive; in assay [5] it was 44.1 µM (active) and 48.9 µM (active); in assay [11], 389 nM (active); in [12] it was “inactive and 1.74 µM (active)”. Besides, in assay [6], the molecule was called inactive.
With `Nc1ccc(Cl)cc1`, in assay [1], the max response is -5.43% (inactive) and 1.39% (inactive). Also, the Potency result in assay [2], in assay [3], in assay [4], in [5], in [7] and in [8] was “inactive” throughout. In addition, the Potency result in assay [9], in assay [10], in assay [11], in assay [12], in assay [13] and in assay [14] was “inactive” throughout. Further, the Potency result in assay [17], in [15] and in [16] was “inactive” in each case. The molecule was called inactive in assay [6].
